Assay results taken from PubChem BioAssay AID2551 (National Center for Advancing Translational Sciences (NCATS), 2010).
Screen size: about 310,000 compounds; about 17,000 (5.5%) were called active. Not shown: some 11% with an inconclusive outcome. This is one part of a sample in which actives are shown more often than they occur. Unmarked numbers belong to inactive results. Calls come from the whole dose curve; as a rule, active = well fitted inhibition curve with a large enough effect; inconclusive = small, poorly fitted or top-dose-only effect, or effect the other way; inactive = no such curve, though single readings can be large or run the other way.

What follows are compounds tested against Nuclear receptor ROR-gamma (Mus musculus) (UniProt P51450) (assay: qHTS for inhibitors of ROR gamma transcriptional activity). Settings: Drosophila S2 Gal4-RORgamma UAS-luciferase reporter, 20 h; series mostly up to 53.6 µM; activity change, negative = inhibition: at the top concentration.
Sequence of Nuclear receptor ROR-gamma (Mus musculus) (P51450 whole entry, looked up, the tested form may be a part): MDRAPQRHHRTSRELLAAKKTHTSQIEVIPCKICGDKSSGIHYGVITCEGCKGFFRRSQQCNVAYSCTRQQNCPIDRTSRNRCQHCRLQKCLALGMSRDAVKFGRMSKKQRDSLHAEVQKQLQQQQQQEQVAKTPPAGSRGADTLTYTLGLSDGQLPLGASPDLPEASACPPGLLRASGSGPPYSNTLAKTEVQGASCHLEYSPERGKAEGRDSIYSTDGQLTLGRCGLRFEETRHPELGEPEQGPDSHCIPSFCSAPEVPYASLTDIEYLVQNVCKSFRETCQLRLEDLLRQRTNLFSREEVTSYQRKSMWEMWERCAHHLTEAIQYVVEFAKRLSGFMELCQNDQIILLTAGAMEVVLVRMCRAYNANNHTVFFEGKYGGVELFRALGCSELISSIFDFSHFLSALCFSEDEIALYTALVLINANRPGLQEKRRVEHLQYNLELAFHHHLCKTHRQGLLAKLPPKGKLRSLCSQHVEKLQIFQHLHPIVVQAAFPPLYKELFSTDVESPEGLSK
Method in brief: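 Read-out: Photinus luciferase luminescence; inhibitors lower reporter signal. Insect Schneider cells with Gal4-ROR gamma fusion under metallothionein promoter, UAS reporter; 700 uM final copper sulfate induction, 20 hr, ambient temperature.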
% is set by controls: 0 for no effect and ±100 for the full control effect; potency is the fitted concentration of half-maximal effect.
Note: nearly all actives have a fitted effect of over 60% in size.

Compound | activity change, negative = inhibition [%] | Potency
c1csc(-c2nc(-c3ccncc3)no2)c1 | -25.3 | 
COc1cc2c(C(=O)O)c(C)n(C)c2c2ccccc12 | 13.6 | 
COc1ccc(-c2cn3ccc(C)cc3n2)cc1 |  | 3.16 µM (active)
CC1=NN(Cc2ccccc2)C(=O)/C1=C/c1ccc(N(C)C)cc1 | 19.9 | 
C=CS(=O)c1sc(Cl)c(N2CCOCC2)c1[N+](=O)[O-] (centres undefined) |  | 4.47 µM (active)
Cc1ccc(C(=O)NC2CCN(C(=O)Nc3ccccc3Cl)CC2)cc1 | -3.35 | 
Cc1cc(Cl)c2oc(C(=O)N(C)C(C)c3ccccn3)c(C)c2c1 (centres undefined) | 12.6 | 
Cc1ccnc2nc(C(=O)OCC(=O)N(CC(C)C)CC(C)C)nn12 | 25.7 | 
COC(CNC(=O)c1ccc2c(c1)ncn2-c1cc(C)cc(C)c1)OC | 9.19 | 
CCc1nc2ccccc2n(CCOCCOCCn2c(=O)c(CC)nc3ccccc32)c1=O | -24.8 | 
Cc1ccc(S(=O)(=O)N(CC(=O)Nc2cccnc2)c2ccc(Br)cc2)cc1 | 44.3 | 
CNC(=S)NNC(=O)c1cccn(Cc2ccccc2)c1=O | 38.7 | 
S=C(NCCC1=CCCCC1)Nc1ccccc1 |  | 1.78 µM (active)
Fc1ccc(NC(=S)N2CCc3[nH]c4ccccc4c3C2)cc1 | -5.26 | 
COc1ccc(NC(=S)SC)cc1OC |  | 20 µM (active)
CN(C)c1nc(Nc2ccc(Cl)c(Cl)c2)nc(N(C)C)n1 | 22 | 
CCc1ccc(N(C(=O)c2csnn2)C(C(=O)NC2CCCCC2)c2cccnc2)cc1 (centres undefined) | 15.8 | 

Compound | activity change, negative = inhibition [%] | Potency
CC(c1ccccn1)N(CCN(C)C)C(=S)Nc1ccccc1F (centres undefined) | -43.2 | 
CCOc1ccc(NC(=O)CCCCCN2C(=O)[C@@H]3Cc4ccccc4CN3C2=O)cc1 | -27.6 | 
COc1ccccc1NC(=O)CSc1nc2sc3c(c2c(=O)n1-c1ccccc1)CCN(C)C3 | 20.1 | 
CC(C)(O)C(=O)NN(C(=O)c1ccccc1)c1cccc(Br)c1 | 0.311 | 
COc1cccc(NC(=S)NC(=O)c2c(Cl)c(C)nn2C)c1 |  | 3.55 µM (active)
NS(=O)(=O)c1ccc(CCNC(=S)Nc2ccc(S(N)(=O)=O)cc2)cc1 | -1.74 | 
O=C(Cn1cnc2ccccc21)Nc1ccccc1-c1ccccc1 | 20.3 | 
CCOC(=O)C1CCN(C(=O)C2CCCN(S(=O)(=O)c3ccc(OC)c(Cl)c3)C2)CC1 (centres undefined) | 23.7 | 
Cc1cccc(C(=O)O)c1 | -7.78 | 
C[C@H](NC(=O)[C@@H]1Cc2ccccc2CN1C(=O)OC(C)(C)C)C(=O)NC1CCCC1 | 4.46 | 
Cc1nc(-c2ccc(Cl)cc2)sc1C(=O)NN | -2.42 | 
CN(CC(=O)NCc1ccc(Cl)cc1)S(=O)(=O)c1cccs1 | 21.2 | 
Cc1cccc2[nH]c(CN(C)C(=O)C3CCC(=O)N(CCc4ccccc4)C3)nc12 (centres undefined) | -19.4 | 
CCOc1ccc(-c2nnc(-c3ccco3)o2)cc1 |  | 15.8 µM (active)
CC(=O)N1CCOc2ccc(S(=O)(=O)N3CCC(C(=O)Nc4ccccc4F)CC3)cc21 | 3.01 | 
COc1ccccc1NC(=S)N1CCC(NC(=O)C23CC4CC(CC(C4)C2)C3)CC1 | -9.29 | 
O=C(Nc1ccccc1C(=O)O)c1ccc(N2C(=O)C3CC=CCC3C2=O)cc1 (centres undefined) | -11.1 | 
